# Experimental data published in publication PMC8384837, “Expanding the binding specificity for RNA recognition by a PUF domain”.
# Columns and labels:
# Assay in all cases: yeast three-hybrid, YBZ-1, SC-Leu-His + 0.5 mM 3-AT, 4 days
# Conditions in all cases: tags: N-Gal4 AD-HA kept; label: inside an RPR1-promoter hybrid RNA with tandem MS2 sites; ssRNA
# PUM1 PUF domain R7-VVK = PUM1 PUF domain R7-VVK (Homo sapiens, UniProt Q14671 828-1176, S1079V;N1080V;E1083K)
# In short: (§1)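 Sequencing with Illumina followed PCR amplification of the repeat regions from transformants grown four days on SC-Leu (input) or SC-Leu-His + 0.5 mM 3-AT (selection). The transformants were strain YBZ-1 with a LexA–MS2 coat fusion and a HIS3 reporter, carrying Pumilio-1 PUF domain libraries and matching RNA elements. The interaction score is the log change in variant frequency from input to selection, computed in log2 with a pseudocount of 1 for absent variants.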
# PUM1 PUF domain R1-KPL = PUM1 PUF domain R1-KPL (Homo sapiens, UniProt Q14671 828-1176, S863K;R864P;Q867L)
# In short: as §1
# PUM1 PUF domain R1-RPC = PUM1 PUF domain R1-RPC (Homo sapiens, UniProt Q14671 828-1176, S863R;R864P;Q867C)
# In short: as §1
# PUM1 PUF domain R2-DRQ = PUM1 PUF domain R2-DRQ (Homo sapiens, UniProt Q14671 828-1176, N899D;Y900R)
# In short: as §1
# PUM1 PUF domain R5-HLE = PUM1 PUF domain R5-HLE (Homo sapiens, UniProt Q14671 828-1176, C1007H;R1008L;Q1011E)
# In short: as §1
# PUM1 PUF domain R5-GRV = PUM1 PUF domain R5-GRV (Homo sapiens, UniProt Q14671 828-1176, C1007G;Q1011V)
# In short: as §1
# PUM1 PUF domain R3-LWC = PUM1 PUF domain R3-LWC (Homo sapiens, UniProt Q14671 828-1176, C935L;R936W;Q939C)
# In short: as §1
# PUM1 PUF domain R4-HWP = PUM1 PUF domain R4-HWP (Homo sapiens, UniProt Q14671 828-1176, N971H;H972W;Q975P)
# In short: as §1
# PUM1 PUF domain R4-GPT = PUM1 PUF domain R4-GPT (Homo sapiens, UniProt Q14671 828-1176, N971G;H972P;Q975T)
# In short: as §1
# PUM1 PUF domain R3-GPE = PUM1 PUF domain R3-GPE (Homo sapiens, UniProt Q14671 828-1176, C935G;R936P;Q939E)
# In short: as §1
sequence,measurement,setting,value
GGCUAGAACUAGUGGAUCCCCCGGCGCCCGGCGGCUCGAGCCCGGGUAAGUUUAAAUAGUCUGCAUGCCGCCGGGCGCCAUGCCUGCAGGUCGACUCUAGAAAACAUG,binding signal,PUM1 PUF domain R7-VVK,3.27 log2 enrichment (interaction score)
GGCUAGAACUAGUGGAUCCCCCGGCGCCCGGCGGCUCGAGCCCGGGUAAGUGUAAAUUGUCUGCAUGCCGCCGGGCGCCAUGCCUGCAGGUCGACUCUAGAAAACAUG,binding signal,PUM1 PUF domain R1-KPL,3.37 log2 enrichment (interaction score)
same,binding signal,PUM1 PUF domain R1-RPC,1.56 log2 enrichment (interaction score)
GGCUAGAACUAGUGGAUCCCCCGGCGCCCGGCGGCUCGAGCCCGGGUAAGUGUAAAAAGUCUGCAUGCCGCCGGGCGCCAUGCCUGCAGGUCGACUCUAGAAAACAUG,binding signal,PUM1 PUF domain R2-DRQ,2.96 log2 enrichment (interaction score)
GGCUAGAACUAGUGGAUCCCCCGGCGCCCGGCGGCUCGAGCCCGGGUAAGUGUCAAUAGUCUGCAUGCCGCCGGGCGCCAUGCCUGCAGGUCGACUCUAGAAAACAUG,binding signal,PUM1 PUF domain R5-HLE,0.68 log2 enrichment (interaction score)
GGCUAGAACUAGUGGAUCCCCCGGCGCCCGGCGGCUCGAGCCCGGGUAAGUGUUAAUAGUCUGCAUGCCGCCGGGCGCCAUGCCUGCAGGUCGACUCUAGAAAACAUG,binding signal,PUM1 PUF domain R5-GRV,3.07 log2 enrichment (interaction score)
same,binding signal,PUM1 PUF domain R5-HLE,2.54 log2 enrichment (interaction score)
GGCUAGAACUAGUGGAUCCCCCGGCGCCCGGCGGCUCGAGCCCGGGUAAGUGUAAUUAGUCUGCAUGCCGCCGGGCGCCAUGCCUGCAGGUCGACUCUAGAAAACAUG,binding signal,PUM1 PUF domain R3-LWC,2.16 log2 enrichment (interaction score)
GGCUAGAACUAGUGGAUCCCCCGGCGCCCGGCGGCUCGAGCCCGGGUAAGUGUAAAUCGUCUGCAUGCCGCCGGGCGCCAUGCCUGCAGGUCGACUCUAGAAAACAUG,binding signal,PUM1 PUF domain R1-KPL,2.58 log2 enrichment (interaction score)
same,binding signal,PUM1 PUF domain R1-RPC,2.57 log2 enrichment (interaction score)
GGCUAGAACUAGUGGAUCCCCCGGCGCCCGGCGGCUCGAGCCCGGGUAAGUGUAUAUAGUCUGCAUGCCGCCGGGCGCCAUGCCUGCAGGUCGACUCUAGAAAACAUG,binding signal,PUM1 PUF domain R4-HWP,4.4 log2 enrichment (interaction score)
same,binding signal,PUM1 PUF domain R4-GPT,2.14 log2 enrichment (interaction score)
GGCUAGAACUAGUGGAUCCCCCGGCGCCCGGCGGCUCGAGCCCGGGUAAGUGUAAGUAGUCUGCAUGCCGCCGGGCGCCAUGCCUGCAGGUCGACUCUAGAAAACAUG,binding signal,PUM1 PUF domain R3-LWC,3.65 log2 enrichment (interaction score)
same,binding signal,PUM1 PUF domain R3-GPE,5.98 log2 enrichment (interaction score)
GGCUAGAACUAGUGGAUCCCCCGGCGCCCGGCGGCUCGAGCCCGGGUAAGUGUGAAUAGUCUGCAUGCCGCCGGGCGCCAUGCCUGCAGGUCGACUCUAGAAAACAUG,binding signal,PUM1 PUF domain R5-GRV,2.53 log2 enrichment (interaction score)
GGCUAGAACUAGUGGAUCCCCCGGCGCCCGGCGGCUCGAGCCCGGGUAAGUGUAAAUAGUCUGCAUGCCGCCGGGCGCCAUGCCUGCAGGUCGACUCUAGAAAACAUG,binding signal,PUM1 PUF domain R4-HWP,5.47 log2 enrichment (interaction score)
same,binding signal,PUM1 PUF domain R5-GRV,2.75 log2 enrichment (interaction score)
same,binding signal,PUM1 PUF domain R4-GPT,2.42 log2 enrichment (interaction score)
same,binding signal,PUM1 PUF domain R5-HLE,1.15 log2 enrichment (interaction score)
